The source holds several records for some structures; these can differ, active in one and inactive in another. The source made the active and inactive calls. How the source made its calls: active means hit-call score of the fitted dose curve at least 0.9, where 1 is the maximum; inactive means score below 0.9.

This is an account of results in PubChem BioAssay (EPA / NIEHS).

Sequence of Cytochrome P450 3A7 (Homo sapiens) (P24462 whole entry, looked up): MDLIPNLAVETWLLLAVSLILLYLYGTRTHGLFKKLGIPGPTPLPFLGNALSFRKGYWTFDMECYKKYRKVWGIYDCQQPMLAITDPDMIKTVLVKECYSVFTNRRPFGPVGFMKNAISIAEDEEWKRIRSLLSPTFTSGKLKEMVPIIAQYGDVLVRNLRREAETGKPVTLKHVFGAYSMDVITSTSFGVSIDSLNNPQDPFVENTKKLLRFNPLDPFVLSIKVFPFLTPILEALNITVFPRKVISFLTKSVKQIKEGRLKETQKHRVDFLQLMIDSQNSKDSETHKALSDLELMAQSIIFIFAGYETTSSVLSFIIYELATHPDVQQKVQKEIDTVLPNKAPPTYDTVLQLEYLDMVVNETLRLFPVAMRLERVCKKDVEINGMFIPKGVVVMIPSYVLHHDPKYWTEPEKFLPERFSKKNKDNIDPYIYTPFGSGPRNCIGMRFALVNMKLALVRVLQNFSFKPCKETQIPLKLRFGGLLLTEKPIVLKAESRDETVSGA

Read-out in the test: Cytochrome P450 3A7 (Homo sapiens) (UniProt P24462)
The test can be described thus: LTEA_HepaRG_CYP3A7: Life Technologies and Expression Analysis (LTEA) Assay for CYP3A7 using HepaRG (AID 2283492). The following applies: mRNA level, 48 h; actives raise or lower the signal. As to the method:
LTEA_HepaRG is a cell based, multiplexed-readout assay that uses HepaRG, a human liver cell line, with measurements taken at 48 hours after chemical dosing on a 96-well plate.LTEA_HepaRG_CYP3A7 is one of 102 assay component(s) measured in the LTEA HepaRG cell culture assay. It is a marker of NR mediated metabolism/Undifferentiated hepatocyte.Data from the assay component LTEA_HepaRG_CYP3A7 was analyzed into 1 endpoint. This assay endpoint, LTEA_HepaRG_CYP3A7, was analyzed with bidirectional fitting relative to DMSO as the negative control and baseline of activity. Using a type of inducible reporter, measures of mRNA induction for gain or loss-of-signal activity can be used to understand regulation of transcription factor activity. To generalize the intended target to other relatable targets, this assay endpoint is annotated to the cyp intended target family, where the subfamily is xenobiotic metabolism.
A total of 1060 chemcials from the ToxCast library were tested in eight-point concentration-response experiments. Cell culture and cytotoxicity assays were conducted at Thermo Fisher Scientific's Custom Services facility (Madison, WI). A single lot of human HepaRG cells (Thermo Fisher Scientific, Frederick, MD) was used for the cell culture experiments. 96-well format collagen type I coated plates of human HepaRG cells were prepared using established methods. Briefly, cryopreserved HepaRG cells were thawed, plated at a density of approximately 100,000 cells/well in HepaRG Thaw, Plate, and General Purpose media (HPRG770, Thermo Fisher Scientific), and incubated for 48 hours. 0.5% DMSO was selected as vehicle control to balance the requisite need of DMSO in HepaRG cultures to maintain differentiation (for example, baseline metabolism, proportions of hepatocytes vs. cholangiocytes), while enabling further hepatic receptor pathway activation (for example, PXR and CAR) in response to chemical exposure. 48 hours after plating, the culture medium was replaced with HepaRG Serum-Free Incudtion Media. Cells were exposed to each test chemical in duplicate and maintained in CO2 incubators for another 48 hours. Chemical plates were thawed to room temperature and 200x concentrations of treatment groups were prepared. 8-point conentration-reponse curves were made with the highest exposure at 100 uM, followed by half-log dilutions, all in 0.5% DMSO. Each test plate contained variouse controls, induction positive controls (1mM phenobarbital), cytotoxicity positive controls ([…] aflatoxin B1), vehicle controls (0.5% DMSO), and total lysis controls (0.5% DMSO). Cell morphology images were taken using an Essen IncuCyte FLR automated microscope, with six 96-well plates imaged in about 24 minutes. Images were captured and exported and JPEG files. Spent culture media was transfered to black-well plates for the LDH assay, and remaining media was sorted at -80 C for later use. Cells were treated with RLT buffer and frozen until shipped for gene expression analysis. Total RNA was isolated from the cell suspension in 75 uL of Buffer RLT (Qiagen, Germantown, MD 20874) by Quintiles/Expression Analysis (Durham, NC) using a custom isolation procedure. Total RNA from each plate well was transferred to a preamplification plate. Fluidigm's 96.96 Dynamic ArrayTM (Fluidigm, Amsterdam, the Netherlands) technology was used for gene expression analyses by quantitative reverse transcription polymerase chain reaction (qRT-PCR, performed by Quintiles/Expression Analysis, Durham, NC)89. Standard TaqManTM Assays (Applied Biosystems/ThermoFisher Scientific, Foster City, CA) were used to assess the expression of 93 genes selected based on their selectivity and sensitivity to important hepatic receptors known to be modulated by environmental chemicals; importance in human hepatocyte functionality; and hepatotoxicity. […]
With `O=C(O)C(F)(F)C(F)(F)C(F)(F)C(F)(F)C(F)(F)C(F)(F)C(F)(F)C(F)(F)C(F)(F)C(F)(F)F`, the compound was classed as inactive.

Regarding `NC(=O)O`, the outcome was inactive.

As to `CC(C)(C)c1cc(O)ccc1O`, the compound was classed as inactive.

As to `CC(C)(c1ccccc1)c1ccc(O)c(C(C)(C)c2ccccc2)c1`, the AC50 was 80.8 µM (active). Regarding `O=C(O)C(F)(F)C(F)(F)C(F)(F)C(F)(F)C(F)(F)C(F)(F)F`, the AC50 was 35 µM (active). For the compound `C=C(C)C(=O)[O][Sn]([CH2]CCC)([CH2]CCC)[CH2]CCC`, the AC50 was 2.71 µM (active).

Regarding `CCOP(=S)(OCC)SCSP(=S)(OCC)OCC`, the AC50 was 50 µM (active).

For the compound `CN(C)N=O`, the result was inactive. As for `Oc1cccc2cccnc12`, the compound was classed as inactive. On to `ClCC(Cl)CCl`, for which the outcome was inactive.

Regarding `CCN1CCC2(CC1)COc1cc3c(cc12)N(C(=O)c1ccc(-c2ccc(-c4nnc(C)o4)cc2C)cc1)CC3`, the outcome was inactive. Regarding `CCC(C)(C)c1ccc(O)c(C(C)(C)CC)c1`, the call was inactive. Turning to `COc1cc(-c2ccc(N)c(OC)c2)ccc1N`, the AC50 was 82.9 µM (active) and the compound was classed as inactive.

For the compound `O=[N+]([O-])c1ccc(O)c([N+](=O)[O-])c1`, the AC50 is 16.4 µM (active). Regarding `Cc1ccccc1N`, the compound was called inactive. Regarding `O=c1[nH]c(=O)[nH]c(=O)[nH]1`, the call was inactive. For the compound `CCCCCCCCc1ccc(O)cc1`, the compound was called inactive.

In the case of `ClC1(Cl)C2(Cl)C3(Cl)C4(Cl)C(Cl)(Cl)C5(Cl)C3(Cl)C1(Cl)C5(Cl)C24Cl` (stereo not given), the AC50 is 4.64 µM (active).

Turning to `CC(C)(C)CC(C)(C)c1ccc(O)cc1`, the call was inactive. `O=C(Nc1ccc2[nH]ccc2c1)c1cc2cc(F)ccc2n1Cc1cccc(F)c1`: the AC50 is 75.6 µM (active). As for `C[C@]12CCC(=O)C[C@@H]1CC[C@@H]1[C@@H]2CC[C@]2(C)[C@@H](O)CC[C@@H]12`, the compound was classed as inactive. In the case of `CC(=O)[O][Hg][c]1ccccc1`, the AC50 was 5 µM (active).

`O=C(O)C(Cl)(Cl)Cl`: the result was inactive. Take `Cn1sc(Cl)cc1=O`: the compound was called inactive.

Turning to `CC(C)(OO)c1ccccc1`, the call was inactive.

Turning to `CC12CC1(C)C(=O)N(c1cc(Cl)cc(Cl)c1)C2=O` (stereo not given), the outcome was inactive.

On to `O=C1C2(Cl)C3(Cl)C4(Cl)C(Cl)(Cl)C5(Cl)C3(Cl)C1(Cl)C5(Cl)C24Cl` (stereo not given), for which the result was inactive.

For the compound `C=CC(=O)OCCCCCC(C)C`, the compound was called inactive.

For the compound `CCOP(=S)(OCC)Oc1nc(Cl)c(Cl)cc1Cl`, the call was inactive.

As a reminder, the AC50 is the midpoint of the concentration-response curve, whichever way the signal moves.
